# Publication PMC4336329 (PLoS ONE, 2015)
# Out of some 310,000 compounds screened, about 14,000 (4.5%) showed an effect of 50% or more. The effect is printed as a negative number. The sample as a whole holds a higher share of strong results than the screen did.
# Target: human ether-à-go-go-related gene (hERG) potassium channel (human, UniProt Q12809)
# Test: primary screen, population patch clamp on CHO cells stably expressing hERG; higher = less effect of the substance
# 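Also: peak tail current of the secondary pulse compared with the same well before compound.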
# Chain of human ether-à-go-go-related gene (hERG) potassium channel (Q12809 whole entry, looked up): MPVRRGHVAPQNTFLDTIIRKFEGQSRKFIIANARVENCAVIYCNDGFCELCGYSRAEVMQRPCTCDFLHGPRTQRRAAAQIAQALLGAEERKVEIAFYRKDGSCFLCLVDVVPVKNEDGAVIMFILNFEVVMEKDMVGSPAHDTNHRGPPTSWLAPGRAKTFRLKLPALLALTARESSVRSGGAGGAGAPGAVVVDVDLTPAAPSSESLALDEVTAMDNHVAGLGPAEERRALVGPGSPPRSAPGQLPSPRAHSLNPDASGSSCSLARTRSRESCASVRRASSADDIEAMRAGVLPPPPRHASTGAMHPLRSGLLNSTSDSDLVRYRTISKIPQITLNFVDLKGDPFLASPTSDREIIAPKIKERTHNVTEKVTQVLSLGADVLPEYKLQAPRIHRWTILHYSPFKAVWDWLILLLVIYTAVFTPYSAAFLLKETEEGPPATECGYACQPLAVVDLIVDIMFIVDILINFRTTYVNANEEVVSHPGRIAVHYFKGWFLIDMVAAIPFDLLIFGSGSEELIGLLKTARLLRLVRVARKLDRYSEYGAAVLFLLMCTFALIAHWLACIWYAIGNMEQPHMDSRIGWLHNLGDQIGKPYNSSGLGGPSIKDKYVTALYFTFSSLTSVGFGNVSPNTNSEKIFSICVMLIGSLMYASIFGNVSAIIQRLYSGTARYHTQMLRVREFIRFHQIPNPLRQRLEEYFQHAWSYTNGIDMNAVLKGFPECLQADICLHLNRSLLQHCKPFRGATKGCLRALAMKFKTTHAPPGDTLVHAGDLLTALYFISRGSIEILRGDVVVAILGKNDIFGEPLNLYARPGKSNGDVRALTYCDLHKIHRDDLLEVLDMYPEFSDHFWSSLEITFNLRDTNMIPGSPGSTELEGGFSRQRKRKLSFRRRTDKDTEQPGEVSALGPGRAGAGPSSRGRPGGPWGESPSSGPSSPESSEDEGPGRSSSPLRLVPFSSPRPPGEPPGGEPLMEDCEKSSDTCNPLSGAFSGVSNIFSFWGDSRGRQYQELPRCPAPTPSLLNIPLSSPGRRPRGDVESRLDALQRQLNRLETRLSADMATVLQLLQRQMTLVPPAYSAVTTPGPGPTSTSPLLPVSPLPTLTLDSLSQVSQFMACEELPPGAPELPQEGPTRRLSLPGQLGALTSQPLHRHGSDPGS
row,Compound,"hERG current change (%, negative = inhibition) at 10uM"
1,Cc1cc(C(=O)Nc2ccccc2N2CCOCC2)c2ccccc2n1,-15.5%
2,Cc1ccc2c(c1)C1CN(C)CCC1N2S(=O)(=O)c1cccc(C(F)(F)F)c1 (centres unmarked),-40.1%
3,Cc1ccc(S(=O)(=O)NCC(c2ccccc2)N2CCN(CCC#N)CC2)cc1 (centres unmarked),-21.5%
4,CCN(CC)CCNc1nc(-c2ccco2)c2c(c1C#N)CC(C)(C)OC2,-62.6%
5,CCCN(CCC)CC(O)CN(c1cc([N+](=O)[O-])ccc1OC)S(=O)(=O)c1ccccc1.Cl (centres unmarked),-60.4%
6,O=C(Nc1cccc(C(F)(F)F)c1)C(Sc1cccc[n+]1[O-])c1ccccc1 (centres unmarked),-42.7%
7,CCC1CCCCN1CCCNC(=O)c1cn(CC)c2ccc(S(=O)(=O)N(C)C3CCCCC3)cc2c1=O (centres unmarked),-79.8%
8,CC(C)n1c(SCC(=O)N2CCCC2)nc2c1c(=O)n(C)c(=O)n2C,-5.03%
9,CC(C)N1C(=O)CCC1C(=O)N1CCC(Cc2ccccc2)CC1 (centres unmarked),-25.3%
10,CC(C)CN=Cc1c(O)c([N+](=O)[O-])cc2oc3c(c12)CCCC3,0.113%
11,Cc1cccc(NC(=O)NCC(c2ccc(F)cc2)N2CCN(C)CC2)c1 (centres unmarked),-42.6%
12,CCc1cc2c3c(c1)C(C)CC(C)(C)N3C(=O)C2=O (centres unmarked),-15.6%
13,O=C(Nc1ccccc1N1CCN(c2ccccc2)CC1)c1cccc(F)c1,-8.05%
14,CCOC(=O)C1(CCCc2ccccc2)CCN(C(=O)C2CCCN(C(N)=O)C2)CC1 (centres unmarked),-72.4%
15,CCOc1ccc(-c2cc(C(=O)N/N=C(\C)c3cccnc3)c3ccccc3n2)cc1,10.6%
16,CCCNC(=O)COC(=O)c1cccnc1Nc1ccccc1F,-9.21%
17,Cc1cc2oc(=O)cc(CN3CCOCC3)c2cc1O,-22.6%
18,Cc1ccc(-c2csc(N3CCN(CCCn4c(-c5ccncc5)nc5ccccc54)CC3)n2)cc1,-32.4%
19,CCCOc1ccc(N2C(=O)CC(NCc3ccc(S(N)(=O)=O)cc3)C2=O)cc1 (centres unmarked),4.38%

row,Compound,"hERG current change (%, negative = inhibition) at 10uM"
1,COCC(=O)Nc1ccc(C(C)C)cc1,-1.68%
2,COc1ccc(S(=O)(=O)N2CCCC(C(=O)N3CCN(C)CC3)C2)cc1Cl (centres unmarked),-12.4%
3,Cc1ccc(NC(=O)COC(=O)C2CC2(Cl)Cl)cc1C (centres unmarked),-4.06%
4,COCCCNS(=O)(=O)c1ccc2c(c1)OCCO2,6.53%
5,O=C(CN1C(=O)c2ccccc2S1(=O)=O)N1CCN(Cc2ccc3c(c2)OCO3)CC1,-12.8%
6,C=C1CCC[C@]2(C)C[C@H]3OC(=O)C(CNC(C)CC)[C@H]3CC12 (some centres unmarked),0.523%
7,COc1cc(/C=N/NC(=O)c2cccc(NC(=O)c3ccccc3C)c2)ccc1O,-48.4%
8,COc1ccc(CC2(CO)CCN(Cc3cccc(OC)c3OC)CC2)cc1,-60.5%
9,CCN1CCCC1CNCC(=O)Nc1ccc(OC(F)(F)F)cc1.O=C(O)C(=O)O (centres unmarked),-70.7%
10,Cc1ccc(OCC(=O)N(C)CC(=O)Nc2ccccc2Cl)c([N+](=O)[O-])n1,-16.7%
11,Cn1nnnc1SCC(=O)Nc1ccccc1C(=O)NC1CC1,7.04%
12,COc1ccccc1C(=O)Nc1c(C(=O)N(CCN(C)C)Cc2ccco2)oc2ccccc12,-82.7%
13,CCCCCOC(=O)c1c(N)n(CCOC)c2nc3ccccc3nc12,-70.2%
14,CC(=O)N(CCN(C)C)c1nc2cc3c(cc2s1)OCCO3.Cl,10.6%
15,O=C(CC(C(=O)O)C1CCCO1)Nc1cccc(C(F)(F)F)c1 (centres unmarked),5.84%
16,COc1ccc(OCC(O)CNC2CCCC2)cc1.Cl (centres unmarked),12.8%
17,CC1CC(C)CN(S(=O)(=O)N2CCCC(C(=O)NCCCN3CCOCC3)C2)C1 (centres unmarked),19.1%
18,Cc1ccc(C(=O)NCCN2CCOCC2)cc1Cl,-17.7%
19,CSc1ccc(CN2CCC(Cc3ccccc3)CC2)cc1,-65.4%

row,Compound,"hERG current change (%, negative = inhibition) at 10uM"
1,CN(CC(=O)Nc1c(Cl)cccc1Cl)C(=O)c1ccncc1,19.4%
2,O=C(c1cccnc1)N1CCN(c2ccc([N+](=O)[O-])cc2Cl)CC1,-65%
3,Cc1ccc(-c2cc(C(=O)NCCCn3ccnc3)c3cc(Br)ccc3n2)o1,-73.8%
4,O=C(COC(=O)CN1C(=O)C2CC=CCC2C1=O)Nc1cc(C(F)(F)F)ccc1N1CCOCC1 (centres unmarked),-26.8%
5,Cc1cnc(NC(=O)CSc2nc3ccccc3c(=O)[nH]2)s1,-7.72%
6,Cc1cccc(C)c1OCC(=O)Nc1ccc(N2CCOCC2)cc1,-4.13%
7,O=C(CN1CCN(C(=O)c2ccccc2)CC1)Nc1ccccc1,-20.1%
8,COc1ccc(NC(=O)CSc2n[nH]c(-c3ccco3)n2)cc1,-2.42%
9,CCOc1ccc(C(=O)NC(=S)Nc2ccccc2N2CCC(C)CC2)cc1[N+](=O)[O-],5.75%
10,S=C(Nc1ccccc1Cl)N(CCCN1CCOCC1)Cc1ccco1,0.554%
11,CCOC(=O)C1CCN(CC(C)(C)NS(=O)(=O)c2ccc(C)cc2)CC1,-4.95%
12,Cc1cc(C)n(-c2nc(SCC(=O)O)c3c4c(sc3n2)COC(C)(C)C4)n1,2.48%
13,O=C(NC1CC1)c1ccc(-c2nc3ccccc3s2)s1,10.7%
14,CCN(CC)S(=O)(=O)c1ccc(OC)c(NC(=O)c2cccc(C)c2[N+](=O)[O-])c1,-14.5%
15,COC(=O)C[C@](O)(CCCC(C)(C)O)C(=O)O[C@@H]1C(OC)=C[C@]23CCCN2CCc2cc4c(cc2[C@H]13)OCO4,10.4%
16,O.Oc1cc(O)c2c(c1)O[C@H](c1ccc(O)c(O)c1)[C@@H](O)C2,17.4%
17,CN1C(=O)/C(=C\c2ccncc2)SC1=Nc1ccccc1,-11.2%
18,Cc1ccsc1C(=O)OCC(=O)NC1CCCC1,13%
